Screening results as filed in PubChem.
This is a sample that favours compounds with a hit; in the whole collection about 7.5% have one here.
ELG1 genotoxic – genotoxicity induction in ELG1-luciferase HEK293T cells. HEK293T ELG1-luciferase reporter, luminescence, 16 h. Potency, µM (series often up to 46 µM), actives largely listed as activators. 1.3% of 330,000 active. AID 504466; also: nearly all actives have a fitted effect of over 60% in size
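HEK293T cells expressing luciferase-tagged ELG1 were treated with compound or DMSO for 16 hr at 37°C. Luciferase activity was then read after 30 min with ONE-Glo at room temperature; rising signal flags genetic stress.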
SMN2 splice enh – SMN2 splice variant enhancement; HEK293 SMN2-luciferase splicing reporter, luminescence, 30-36 h; Potency, µM (doses to about 46.1 µM), actives largely listed as activators; 2.8% of 210,000 active; AID 1458; also: nearly all actives have a fitted effect of over 55% in size
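HEK293 cells carry an SMN2 […]–luciferase reporter in which exon 7 inclusion puts luciferase in frame. Cells were plated 10-12 h before compound addition, then incubated 30-36 h at 37C. ONE-Glo luminescence was read; sodium butyrate at 4.5 mM final served as control.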
FLuc counter – inhibits or activates purified firefly luciferase, miR-21 counter-screen; 6.9% of 360,000 active; purified FLuc, Km substrates, luminescence inhibition; Potency, µM (highest dose often 57.5 µM), hits mostly inhibitors; AID 588342; also: nearly all actives have a fitted effect of over 55% in size
Target sequence (P08659 whole entry, looked up): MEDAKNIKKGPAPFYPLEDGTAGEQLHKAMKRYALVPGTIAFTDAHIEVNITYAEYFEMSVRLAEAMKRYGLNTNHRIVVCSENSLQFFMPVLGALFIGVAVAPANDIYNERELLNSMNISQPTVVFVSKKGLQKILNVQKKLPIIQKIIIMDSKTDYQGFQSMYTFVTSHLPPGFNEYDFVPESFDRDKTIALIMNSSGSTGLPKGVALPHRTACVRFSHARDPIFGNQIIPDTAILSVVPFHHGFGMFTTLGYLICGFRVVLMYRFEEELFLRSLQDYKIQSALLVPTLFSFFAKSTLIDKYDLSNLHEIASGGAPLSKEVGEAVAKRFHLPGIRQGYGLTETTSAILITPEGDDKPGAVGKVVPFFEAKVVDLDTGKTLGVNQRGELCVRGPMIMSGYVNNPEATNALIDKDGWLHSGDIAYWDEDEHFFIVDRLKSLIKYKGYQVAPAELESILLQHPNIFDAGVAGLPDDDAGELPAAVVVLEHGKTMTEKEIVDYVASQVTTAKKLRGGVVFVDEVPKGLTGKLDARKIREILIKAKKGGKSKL
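Purified P. pyralis luciferase, 10 nM final, with Km-level 10 uM D-luciferin and 10 uM ATP in 50 mM Tris acetate pH 7.5, 10 mM Mg acetate, 0.01% Tween-20, 0.05% BSA; 6-point qHTS titration about 60 µM downward; luminescence read.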
Rab9 prom act – activates the Rab9 promoter. Potency, µM (doses to about 9.22 µM), usual class: activators. 2.8% of 320,000 active. Huh7 Rab9 promoter-luciferase reporter, luminescence, 24 h; also: nearly all actives have a fitted effect of over 60% in size
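Stable Rab9-luc Huh7, 1500 cells/well, 2 h settle; cmpd in DMSO, 24 h, 37 °C/5% CO2; luciferase reagent 10 min RT; luminescence.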
NPC1 prom act – activates the NPC1 promoter. 2.4% of 320,000 active. Potency, µM (series often up to 9.22 µM), hits mostly activators. Huh7 NPC1 promoter luciferase reporter, 24 h; also: nearly all actives have a fitted effect of over 60% in size
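Readout is luciferase luminescence, reflecting NPC1 promoter activation in stably transfected Huh7 cells after 24 h compound exposure at 37 °C in reduced-serum medium with 10% FBS.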
Hits are given with their value; . = inactive; ? = inconclusive; / = no result shown. Calls follow the shape of the dose curve; as a rule, active = well fitted curve in the direction sought with a large enough effect; inconclusive = small, poorly fitted or top-dose-only effect, or another doubt; inactive = no such curve, though single readings can be large; an effect the other way counts as inactive or inconclusive.

SMILES	ELG1 genotoxic	SMN2 splice enh	FLuc counter	Rab9 prom act	NPC1 prom act
COc1ccc(F)cc1Cn1nc(C(=O)O)c2ccccc2c1=O	.	/	.	.	.
Cc1cc(C)cc(-n2ccn3c(CC(C)(C)CC(=O)O)nnc3c2=O)c1	/	.	.	/	/
COc1cc(/C=C/C(=O)c2ccccc2O)cc(OC)c1OC	?	.	?	.	.
Cc1ccc(C)c(NC(=O)NCc2ccccn2)c1	.	/	.	.	.
CCc1ccc(-c2csc(NC(=O)C3CCCO3)c2C(=O)OC(C)C)cc1 (centres undefined)	.	.	.	.	.
CCOc1ccc(-c2nc(=S)[nH][nH]2)cc1	?	?	15µM	?	.
Cc1ccc(NC(=O)c2ccccc2F)nc1	1.8µM	7.9µM	4.8µM	0.71µM	1.1µM
O=C(CNCc1ccco1)Nc1cccc(S(=O)(=O)N2CCCCC2)c1	.	/	.	.	.
COc1ccc2nc(NC(=O)c3ccc(NS(=O)(=O)c4cccs4)cc3)sc2c1	.	.	4.78µM	.	.
CCN(c1ccc(C)cc1)S(=O)(=O)c1nnc(NC(=O)c2cccs2)s1	/	/	13µM	/	/
CCCOC(=O)c1ccc(OCC(O)Cn2c(C)nc3ccccc32)cc1 (centres undefined)	10.3µM	.	.	.	.
CNC(C)C#Cc1ccc2c(=O)c3c(OC)cccc3oc2c1 (centres undefined)	?	/	24µM	?	?
Cc1ccc(S(=O)(=O)N/N=C/c2ccc(OS(=O)(=O)c3ccc(C)c([N+](=O)[O-])c3)cc2)cc1	.	?	.	.	.
CCOC(=O)C(CC)n1nnc2sc(-c3ccccc3)cc2c1=O (centres undefined)	/	.	21µM	/	/
COc1ccccc1NC(=O)CCS(=O)(=O)c1ccc2nc(C)sc2c1	/	/	.	/	/
O=C(CCc1nc(-c2ccccc2)no1)NCCc1ccccc1	.	.	.	.	.
COc1cc(C2Nc3cc(Cl)c(S(N)(=O)=O)cc3S(=O)(=O)N2)ccc1OCc1ccccc1 (centres undefined)	16µM	.	?	.	.
Cc1ccc2cc(NC(=O)c3cccc(F)c3)ccc2n1	2.59µM	/	2.69µM	0.562µM	0.631µM
CSc1ccc(/C=C/C(=O)Nc2ccccc2)cc1	.	3.16µM	0.239µM	0.316µM	0.316µM
N/C(=N\OC(=O)COc1ccc(Br)cc1Cl)c1ccccn1	2.6µM	7.1µM	1.5µM	2.8µM	2.8µM
COc1cccc(NC(=O)Nc2ccccc2Br)c1	.	/	12µM	?	.
COC(=O)/C=C/c1ccc(OC(=O)OC)c(OC(=O)OC)c1	.	14µM	.	.	.
CCC1CCCCN1CCCNC(=O)Cn1ncn2nc(-c3ccc(OC)cc3)cc2c1=O (centres undefined)	?	/	24µM	?	.
Cc1csc2nc(-c3cccc(NC(=O)c4ccccc4Cl)c3)cn12	/	/	12µM	/	/
COc1ccc(NC(=O)CSc2nc3nc(C)cc(C)c3c(=O)[nH]2)cc1OC	.	/	/	/	/
SMILES	ELG1 genotoxic	SMN2 splice enh	FLuc counter	Rab9 prom act	NPC1 prom act
CCCOc1cccc(-c2cc(-c3n[nH]c(=S)n3CC)c3ccccc3n2)c1	.	.	17µM	.	.
CC(C)(C)C(=O)/C=c1\[nH]c(=O)/c(=C\c2ccc(F)cc2)s1	.	.	24µM	.	.
COc1ccc(/C=N/N=C2/NC(=O)C(CC(=O)O)S2)cc1OS(=O)(=O)c1ccccc1 (centres undefined)	.	.	?	.	.
O=C(CCNS(=O)(=O)c1ccccc1)NCC1CCCCC1	.	/	.	.	.
CSc1cccc(NC(=O)Nc2ccccc2C(N)=O)c1	.	/	11µM	.	.
O=C1C[C@H]2[C@H](CO)[C@@H](OC(=O)c3ccc(-c4ccccc4)cc3)C[C@H]2O1	.	/	5.4µM	?	?
CC(C)NC(=O)N(C)C[C@H]1Oc2c(NC(=O)Nc3ccc(C(F)(F)F)cc3)cccc2C(=O)N([C@H](C)CO)C[C@@H]1C	.	/	/	/	/
COc1cccc(-c2cc3onc(-c4ccccc4)c3c(=O)n2C)c1	?	/	0.85µM	0.4µM	0.71µM
Cc1nnc(NC(=O)c2oc3ccccc3c2C)s1	18.3µM	/	3.01µM	3.98µM	4.47µM
CC(C)(C)c1ccc(-c2csc(NNC3=NCCCCC3)n2)cc1	?	.	15µM	.	.
COc1ccc(S(=O)(=O)NNC(=O)c2cc3ccccc3o2)cc1	.	.	.	.	.
Clc1ccc2nc(COc3ccccc3)[nH]c2c1	?	/	12µM	?	.
COc1ccccc1Oc1ncnc2c1cnn2-c1ccccc1	?	13µM	12µM	4µM	?
